Our source for the growth values is PubChem BioAssay (NCI).

Some test systems named below: SK-MEL-2 melanoma; EKVX NSCLC; SN12C renal; UO-31 renal; TK-10 renal; ACHN renal; CAKI-1 renal; CCRF-CEM leukemia; MOLT-4 leukemia; SR leukemia; RPMI-8226 leukemia; OVCAR-8 ovarian; OVCAR-5 ovarian; OVCAR-4 ovarian; SK-OV-3 ovarian; IGROV1 ovarian; OVCAR-3 ovarian; HS 578T breast; NCI/ADR-RES ovarian; A498 renal.
Common to all, as to assay: NCI-60 one-dose screen, 48 h (100 = growth as untreated, 0 = no growth, -100 = all killed)
What all share (conditions): 10 µM unless noted

Molecules are shown by their SMILES. Compounds without any hit were thinned out: in the full panel of roughly 83,000, 20% have a hit.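 Testing used 96-well plates and a 48-hour single-concentration exposure. Example: -40 means 40% of the starting cells died.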 Unmarked numbers belong to inactive results. Calls of active or inactive are those of the source. Rule for the calls: active = growth percent below 10; inactive = the rest.

Turning to `CC(C)C(C(=O)CCN(C)C)c1ccc(Cl)cc1` (stereo not drawn), the growth is 98.4% in the test on SK-MEL-2 melanoma; 103% in the test on EKVX NSCLC; 95.4% in the test on SN12C renal; 93.3% with UO-31 renal; 101% with TK-10 renal; 101% in the test with ACHN renal. Also, the growth with CAKI-1 renal is 102%; in the test on CCRF-CEM leukemia, 90.6%; with MOLT-4 leukemia it was 76.5%; in the test on SR leukemia, 84%; in the test with RPMI-8226 leukemia, 67.5%; in the test on OVCAR-8 ovarian, 93.3%. Moreover, the growth is 115% in the test on OVCAR-5 ovarian; 109% in the test on OVCAR-4 ovarian; 85.2% with SK-OV-3 ovarian; 105% with IGROV1 ovarian; 108% in the test with OVCAR-3 ovarian; 101% in the test on HS 578T breast. Moreover, the growth in the test with NCI/ADR-RES ovarian was 106%.
`CCCCCCCCCCCCCCCCCCOc1cccc(CCOP(=O)(O)OCC[N+](C)(C)C)c1`: the growth with SK-MEL-2 melanoma is 90.4%; in the test with EKVX NSCLC, 97%; in the test on SN12C renal, 91.1%; in the test on UO-31 renal, 91.5%; with TK-10 renal, 36.5%; in the test on ACHN renal it was 95.8%. Further, the growth is 55.3% with CAKI-1 renal; 99.2% in the test on A498 renal; 104% with MOLT-4 leukemia; 58.6% in the test with SR leukemia; 86.9% with RPMI-8226 leukemia; 95% in the test on OVCAR-8 ovarian. In addition, the growth is 101% with OVCAR-5 ovarian; 91.4% in the test on OVCAR-4 ovarian; 39% in the test on IGROV1 ovarian; 86.9% in the test on OVCAR-3 ovarian; 93.1% with HS 578T breast; 94.1% with NCI/ADR-RES ovarian.
Consider `COc1cccc2cc(-c3cc4ccccc4[nH]3)c(=NC(=O)c3ccc(Cl)cc3)oc12`, for which the growth in the test on SK-MEL-2 melanoma was 83.3%; with EKVX NSCLC it was 77.9%; in the test with SN12C renal, 83.8%; with UO-31 renal, 58.4%; in the test on TK-10 renal, 96.6%; in the test with ACHN renal it was 51.5%. Also, the growth with CAKI-1 renal was 53.8%; in the test with A498 renal it was 64.9%; in the test with MOLT-4 leukemia, 61.5%; in the test on SR leukemia, 62.7%; in the test on RPMI-8226 leukemia, 76.1%; in the test with OVCAR-8 ovarian it was 53.8%. Further, the growth was 85.9% with OVCAR-5 ovarian; 66.8% in the test on OVCAR-4 ovarian; 53.7% with IGROV1 ovarian; 67% in the test with OVCAR-3 ovarian; 70.8% in the test with HS 578T breast; 53% with NCI/ADR-RES ovarian.
For `Cc1ccnc2nc(C(=O)OCC(=O)Nc3ccc(-c4ccccc4)cc3)nn12`, the growth is 77.3% in the test on SK-MEL-2 melanoma; 104% in the test with EKVX NSCLC; 102% in the test on SN12C renal; 62.8% in the test on UO-31 renal; 118% in the test on TK-10 renal; 107% in the test with ACHN renal. For the same compound, the growth with CAKI-1 renal was 91%; with CCRF-CEM leukemia it was 91.6%; in the test on MOLT-4 leukemia, 65%; with SR leukemia it was 53.3%; in the test on RPMI-8226 leukemia, 98.1%; in the test on OVCAR-8 ovarian it was 102%. Also, the growth with OVCAR-5 ovarian was 96%; in the test with OVCAR-4 ovarian, 95%; in the test on SK-OV-3 ovarian it was 116%; in the test with IGROV1 ovarian it was -5.67% (active); in the test on OVCAR-3 ovarian it was 112%; in the test with HS 578T breast, 125%. For the same compound, in the test on NCI/ADR-RES ovarian, the growth was 98.3%.
As to `NC(=O)c1ccc2c(c1)OCO2`, the growth is 114% in the test with SK-MEL-2 melanoma; 95.1% with EKVX NSCLC; 108% in the test on SN12C renal; 102% in the test on UO-31 renal; 91.7% with TK-10 renal; 109% in the test with ACHN renal. Moreover, the growth is 93.5% in the test on CAKI-1 renal; 86.8% in the test on A498 renal; 102% in the test on CCRF-CEM leukemia; 105% in the test with MOLT-4 leukemia; 106% with RPMI-8226 leukemia; 113% in the test with OVCAR-5 ovarian. The growth in the test with OVCAR-4 ovarian is 103%; in the test on SK-OV-3 ovarian it was 130%; in the test with OVCAR-3 ovarian, 107%; in the test on HS 578T breast, 98.7%; in the test with NCI/ADR-RES ovarian it was 97%.
On to `O=S=Nc1ccc([N+](=O)[O-])cc1`, for which the growth in the test on SK-MEL-2 melanoma is 98.4%; with EKVX NSCLC it was 96.9%; with SN12C renal, 98.7%; in the test on UO-31 renal, 78.3%; with TK-10 renal, 84.9%; in the test with ACHN renal it was 80.8%. The growth in the test with CAKI-1 renal was 78.9%; in the test on CCRF-CEM leukemia, 101%; in the test on MOLT-4 leukemia it was 91.2%; in the test with SR leukemia, 90.3%; in the test with RPMI-8226 leukemia, 102%; in the test with OVCAR-8 ovarian it was 104%. Besides, the growth is 87.2% with OVCAR-5 ovarian; 101% in the test on OVCAR-4 ovarian; 103% in the test with IGROV1 ovarian; 98.3% in the test with OVCAR-3 ovarian; 95% in the test with HS 578T breast; 99.4% with NCI/ADR-RES ovarian.
On to `Cc1oc2nc[nH]c(=O)c2c1C(=O)/C=C/c1ccc(Cl)cc1`, for which the growth is 55.7% with SK-MEL-2 melanoma; 62% in the test with EKVX NSCLC; 25.4% with SN12C renal; 37.9% in the test with UO-31 renal; 32.3% with TK-10 renal; 27.2% in the test with ACHN renal. Further, the growth in the test on CAKI-1 renal is 26.1%; in the test with A498 renal, 62.4%; in the test on MOLT-4 leukemia, 40.7%; with SR leukemia it was -30.6% (active); with OVCAR-8 ovarian it was 15.8%; with OVCAR-5 ovarian it was 34.5%. Besides, the growth is 29.8% in the test with OVCAR-4 ovarian; 38.9% in the test with IGROV1 ovarian; 4.32% (active) in the test with OVCAR-3 ovarian; 60.5% in the test with HS 578T breast; 10.4% in the test with NCI/ADR-RES ovarian.
`CSc1ccccc1C#C/C=C\C#Cc1ccccc1N1CCCCC1=O`: the growth in the test on SK-MEL-2 melanoma is 70.8%; in the test with EKVX NSCLC, 91.5%; in the test on SN12C renal it was 98.3%; with UO-31 renal, 34.6%; in the test on TK-10 renal it was 151%; with ACHN renal it was 97.7%. The growth in the test with CAKI-1 renal was 95%; in the test with A498 renal it was 107%; with CCRF-CEM leukemia, 60%; in the test on MOLT-4 leukemia it was 104%; in the test with RPMI-8226 leukemia it was 64.3%; in the test on OVCAR-8 ovarian it was 103%. The growth in the test on OVCAR-4 ovarian was 102%; with IGROV1 ovarian, -29.6% (active); in the test with OVCAR-3 ovarian it was 97.6%; in the test with HS 578T breast, -20.4% (active); in the test with NCI/ADR-RES ovarian, 102%.
